Data on eight compounds can be found in PubChem BioAssay (NCI).

Test systems include HCT-15 colon; HT29 colon; SNB-75 CNS; SNB-19 CNS; U251 CNS; PC-3 prostate; SK-MEL-5 melanoma; UACC-62 melanoma; LOX IMVI melanoma; SK-MEL-28 melanoma; SK-MEL-2 melanoma; EKVX NSCLC; SN12C renal; UO-31 renal; ACHN renal; CAKI-1 renal; A498 renal; CCRF-CEM leukemia; MOLT-4 leukemia; TK-10 renal.
Holding throughout (assay): NCI-60 one-dose screen, 48 h (100 = growth as untreated, 0 = no growth, -100 = all killed)
Conditions in all cases: 10 µM unless noted

Molecules are shown by their SMILES. This is part of a sample that, as a whole, favours compounds with a hit. Of some 83,000 tested, about 20% had one in any assay.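 Interpretation: 100, growth as untreated; towards 0, rising growth inhibition; 0, no net growth; 0 to -100, cell death. Compounds scoring below 10 were considered active.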 Unmarked numbers belong to inactive results. Active and inactive are the calls of the source.

Take `C=Cc1cc[n+](CCCCCCCCCCCC)cc1`: the growth with HCT-15 colon is 110%; in the experiment on HT29 colon, 99.2%; in the experiment with SNB-75 CNS, 97.4%; with SNB-19 CNS it was 103%; with U251 CNS, 109%; with PC-3 prostate, 110%. Besides, the growth in the experiment with SK-MEL-5 melanoma is 104%; in the experiment on UACC-62 melanoma, 105%; in the experiment on LOX IMVI melanoma, 99.7%; in the experiment on SK-MEL-28 melanoma, 111%; in the experiment with SK-MEL-2 melanoma, 150%; with EKVX NSCLC, 105%. Moreover, the growth in the experiment with SN12C renal was 101%; in the experiment with UO-31 renal it was 94%; in the experiment with ACHN renal it was 108%; in the experiment on CAKI-1 renal, 103%; in the experiment with A498 renal it was 94.9%; in the experiment with CCRF-CEM leukemia, 87.9%. For the same compound, the growth in the experiment on MOLT-4 leukemia is 94.7%.

For the compound `Cc1ccc(O)c(C(=O)O)c1`, the growth in the experiment on HCT-15 colon was 104%; in the experiment with HT29 colon, 102%; with SNB-75 CNS, 107%; with SNB-19 CNS it was 109%; with U251 CNS, 92.6%; in the experiment on PC-3 prostate, 104%. Besides, the growth with SK-MEL-5 melanoma was 105%; in the experiment on UACC-62 melanoma it was 104%; in the experiment on LOX IMVI melanoma it was 101%; with SK-MEL-28 melanoma, 114%; in the experiment on SK-MEL-2 melanoma, 109%; with EKVX NSCLC, 118%. Also, the growth with SN12C renal is 104%; in the experiment on UO-31 renal, 94%; with ACHN renal, 106%; in the experiment on A498 renal, 99.9%; with CCRF-CEM leukemia it was 98.1%; in the experiment with MOLT-4 leukemia, 97.7%.

`COc1cc(-c2nc3sccn3c2-c2ccnc(NCCNS(=O)(=O)c3ccc(F)cc3)n2)ccc1F`: the growth in the experiment with HCT-15 colon was 13.2%; in the experiment on HT29 colon, 10.8%; with SNB-75 CNS, 52.7%; in the experiment with SNB-19 CNS, 35.7%; with U251 CNS it was 17.5%; in the experiment with PC-3 prostate, 6.16% (active). Moreover, the growth in the experiment on SK-MEL-5 melanoma was -75.3% (active); with UACC-62 melanoma, -65.2% (active); in the experiment on LOX IMVI melanoma, 4.75% (active); with SK-MEL-28 melanoma, 19.2%; in the experiment with SK-MEL-2 melanoma it was -38.3% (active); with EKVX NSCLC, 23.6%. In addition, the growth in the experiment with SN12C renal is 15.1%; in the experiment on UO-31 renal, -11.1% (active); in the experiment on ACHN renal, 0.0766% (active); in the experiment on CAKI-1 renal, 8.83% (active); with A498 renal, 22.5%; with CCRF-CEM leukemia it was 2.47% (active). Further, the growth in the experiment on MOLT-4 leukemia is -15.4% (active).

Consider `COc1ccc(-c2nc(N/N=C/c3cccc(Br)c3)nc(N3CCOCC3)c2C#N)cc1`, for which the growth with HCT-15 colon is 7.3% (active); with HT29 colon it was 21.5%; with SNB-75 CNS, -17.7% (active); with SNB-19 CNS, 93.4%; with U251 CNS it was 52.4%; in the experiment on PC-3 prostate, 47.8%. For the same compound, the growth in the experiment on SK-MEL-5 melanoma is 72%; in the experiment on UACC-62 melanoma, 84.4%; in the experiment on LOX IMVI melanoma, 91.3%; in the experiment with SK-MEL-28 melanoma, -8.47% (active); in the experiment on SK-MEL-2 melanoma, 80.1%; with EKVX NSCLC, 90.2%. Moreover, the growth in the experiment with SN12C renal is 89.4%; in the experiment with UO-31 renal, 43.5%; with ACHN renal, 54.6%; in the experiment on CAKI-1 renal, 59.6%; with A498 renal, 45.1%; with CCRF-CEM leukemia it was 35.6%. Besides, the growth in the experiment with MOLT-4 leukemia is 46.9%.

With `CCC(C)C(N)C(=O)NNc1n[nH]c(=S)n1N` (stereo not given), the growth in the experiment on HCT-15 colon was 103%; with HT29 colon it was 107%; with SNB-75 CNS, 99.6%; in the experiment on SNB-19 CNS, 97.7%; in the experiment on U251 CNS, 101%; with PC-3 prostate, 100%. The growth in the experiment on SK-MEL-5 melanoma was 100%; in the experiment with UACC-62 melanoma it was 101%; in the experiment on LOX IMVI melanoma, 101%; in the experiment on SK-MEL-28 melanoma, 107%; in the experiment on SK-MEL-2 melanoma, 102%; in the experiment on EKVX NSCLC, 95.5%. The growth was 85.3% in the experiment with UO-31 renal; 104% in the experiment on TK-10 renal; 101% in the experiment with ACHN renal; 91% with CAKI-1 renal; 93.8% in the experiment on A498 renal; 99.7% with CCRF-CEM leukemia. Moreover, in the experiment with MOLT-4 leukemia, the growth is 101%.

As to `Cc1nc2sc(C(=O)Nc3cccc(Br)c3)c(N)c2cc1C(=O)c1ccc(C(F)(F)F)cc1`, the growth in the experiment with HCT-15 colon was 88.1%; with HT29 colon, 90.3%; with SNB-75 CNS, 55%; with SNB-19 CNS, 82.3%; in the experiment with U251 CNS, 58.7%; with PC-3 prostate, 70.2%. In addition, the growth is 91% in the experiment on SK-MEL-5 melanoma; 82.7% in the experiment on UACC-62 melanoma; 73.3% in the experiment with LOX IMVI melanoma; 92.1% in the experiment on SK-MEL-28 melanoma; 104% in the experiment on SK-MEL-2 melanoma; 87.7% with EKVX NSCLC. Also, the growth in the experiment on UO-31 renal was 86.3%; with TK-10 renal, 90.8%; in the experiment with ACHN renal, 49.7%; in the experiment on CAKI-1 renal, 79.8%; in the experiment on A498 renal, 109%; with CCRF-CEM leukemia it was 82.1%. Besides, in the experiment on MOLT-4 leukemia, the growth is 94.7%.

Take `COc1cc(C2CC(c3cccc(Nc4ccncc4)c3)=NN2c2ccc(Cl)cc2)cc(OC)c1OC` (stereo not given): the growth with HCT-15 colon is -36.4% (active); in the experiment with HT29 colon it was -30.3% (active); in the experiment with SNB-75 CNS it was 26.1%; in the experiment with SNB-19 CNS it was 57.9%; in the experiment on U251 CNS it was -53.2% (active); in the experiment with PC-3 prostate, -22% (active). Besides, the growth in the experiment on SK-MEL-5 melanoma was -50.7% (active); with UACC-62 melanoma, 91.1%; in the experiment with LOX IMVI melanoma, -88.8% (active); with SK-MEL-28 melanoma, -83.2% (active); in the experiment on SK-MEL-2 melanoma, 55.8%; in the experiment with EKVX NSCLC, 65.2%. Also, the growth in the experiment with UO-31 renal is 42.4%; with TK-10 renal it was 68.4%; in the experiment on ACHN renal, -62.1% (active); in the experiment with CAKI-1 renal it was 19.2%; with A498 renal, 64.1%; with CCRF-CEM leukemia it was -9.68% (active). Besides, the growth in the experiment with MOLT-4 leukemia is -17.3% (active).

Consider `CC(c1ccccc1)n1ccnc1CO` (stereo not given), for which the growth is 107% in the experiment with HCT-15 colon; 119% in the experiment with HT29 colon; 92.4% with SNB-75 CNS; 98.5% in the experiment on SNB-19 CNS; 98.9% in the experiment with U251 CNS; 94.7% in the experiment with PC-3 prostate. For the same compound, the growth with SK-MEL-5 melanoma is 93.4%; in the experiment on UACC-62 melanoma, 104%; with LOX IMVI melanoma it was 96.3%; in the experiment with SK-MEL-28 melanoma, 94.5%; in the experiment on SK-MEL-2 melanoma, 111%; in the experiment with EKVX NSCLC it was 93.3%. Further, the growth was 102% in the experiment on SN12C renal; 95.4% in the experiment on UO-31 renal; 103% in the experiment with ACHN renal; 88.9% in the experiment with CAKI-1 renal; 105% in the experiment on CCRF-CEM leukemia; 107% in the experiment on MOLT-4 leukemia.
